For this assay, the target named is Histone deacetylase 4 (Homo sapiens) (UniProt P56524). Put plainly: recombinant HDAC4 deacetylase inhibitors – biochemical, HDAC isoform panel, selectivity assay for E-cadherin restoration project, profiling panel (AID 651928). As to conditions: recombinant HDAC4, fluorogenic substrate deacetylation; series mostly up to 10 µM.

The values that follow come from PubChem BioAssay AID651928 (Vanderbilt Specialized Chemistry Center, 2012).

The source made the active and inactive calls. How the calls were made is not given here.

Histone deacetylase 4 (Homo sapiens), sequence (P56524 whole entry, looked up, canonical isoform): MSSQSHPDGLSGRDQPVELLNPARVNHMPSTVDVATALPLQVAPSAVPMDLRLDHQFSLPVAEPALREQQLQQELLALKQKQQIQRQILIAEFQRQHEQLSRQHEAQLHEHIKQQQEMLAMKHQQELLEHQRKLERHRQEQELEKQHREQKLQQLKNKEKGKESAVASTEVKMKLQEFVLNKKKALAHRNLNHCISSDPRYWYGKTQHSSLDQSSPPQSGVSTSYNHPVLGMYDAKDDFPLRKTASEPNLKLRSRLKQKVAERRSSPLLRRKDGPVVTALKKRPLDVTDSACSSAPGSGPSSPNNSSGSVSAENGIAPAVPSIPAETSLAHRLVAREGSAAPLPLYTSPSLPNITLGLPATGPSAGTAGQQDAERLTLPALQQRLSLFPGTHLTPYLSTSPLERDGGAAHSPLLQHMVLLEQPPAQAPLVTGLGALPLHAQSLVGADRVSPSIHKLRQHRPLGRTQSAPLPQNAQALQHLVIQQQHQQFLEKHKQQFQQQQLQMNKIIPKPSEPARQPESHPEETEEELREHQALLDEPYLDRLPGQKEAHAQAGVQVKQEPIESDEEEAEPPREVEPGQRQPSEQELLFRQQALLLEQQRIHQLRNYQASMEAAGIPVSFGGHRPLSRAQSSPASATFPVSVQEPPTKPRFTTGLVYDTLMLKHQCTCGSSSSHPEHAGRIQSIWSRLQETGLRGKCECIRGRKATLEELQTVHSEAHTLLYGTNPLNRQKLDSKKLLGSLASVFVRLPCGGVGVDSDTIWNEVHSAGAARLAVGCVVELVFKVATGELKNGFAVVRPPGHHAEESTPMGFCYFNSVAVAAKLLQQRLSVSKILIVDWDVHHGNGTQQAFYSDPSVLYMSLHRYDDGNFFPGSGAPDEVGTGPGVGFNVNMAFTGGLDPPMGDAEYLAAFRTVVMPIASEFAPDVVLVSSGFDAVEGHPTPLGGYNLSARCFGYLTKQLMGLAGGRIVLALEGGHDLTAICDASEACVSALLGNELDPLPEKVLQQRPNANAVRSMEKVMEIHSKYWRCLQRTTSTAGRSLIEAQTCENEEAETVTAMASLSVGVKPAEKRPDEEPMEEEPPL

Take `O=C(NCCCNC(=O)c1ccc[nH]c1=O)c1cc(-c2ccccc2)on1`: the result was inactive.
